PubChem BioAssay (NCI)
This is part of a sample that, as a whole, favours compounds with a hit. Of some 83,000 tested, about 20% had one in any assay.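 Cells were grown in 96-well plates and exposed to the test compound at a single concentration for 48 hours; results are reported as percent growth, with values below 10 considered active.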 A number with no mark means an inactive call. Activity calls are given as the source filed them.

tested on: HL-60(TB) leukemia; test: NCI-60 one-dose screen, 48 h (100 = growth as untreated, 0 = no growth, -100 = all killed); settings: 10 µM unless noted

| Structure (SMILES) | growth |
| --- | --- |
| CCN(c1ccc(Cl)cc1)c1nc(-c2ccc([N+](=O)[O-])cc2)cs1 | 96.1% |
| CCOC(=O)C1=C(C)NC(SCc2nnc(-c3ccc(Cl)cc3)o2)=NC1c1ccc(Cl)cc1 (stereo not given) | 21.4% |
| COc1ccc(Nc2nc(NCCNc3ccnc4cc(Cl)ccc34)nc(N3CCOCC3)n2)cc1 | 22.8% |
| O=C(CCc1nnc2sc(Cc3ccccc3Cl)nn12)c1nc2ncccc2[nH]1 | 116% |
| O=C(Nc1sc2c(c1C(=O)O)CCCC2)c1cccc(C(F)(F)F)c1 | 92.9% |
| COCCOc1cc2ncnc(N3CCN(S(=O)(=O)c4ccccc4Cl)CC3)c2cc1OCCOC | 56% |
| CN(C)CCOc1ccc(/C(=C(/CCCl)c2ccccc2)c2ccccc2)cc1 | -33% (active) |
| NNC(=O)c1nc2ccccc2[nH]1 | 101% |
| COc1ccc(-c2nc3sc(-c4ccc(Cl)cc4)cn3n2)cc1 | 105% |
| O=C(CNc1nc(-c2ccc(Cl)cc2)cs1)Nc1ccc(-c2nc3ccccc3s2)cc1 | 99.3% |
| c1ccc(-c2nc([P+](c3ccccc3)(c3ccccc3)c3ccccc3)c(N3CCOCC3)o2)cc1 | -12% (active) |
| OC(COc1ccccc1Cl)CN1CCN(c2cccc(Cl)c2)CC1 (stereo not given) | 112% |
| COc1ccc(NC(=O)CCl)cc1 | 69.8% |
| Clc1ccc(/C=C2\CCCC3=C2N=C2SC=NN2C3c2ccc(Cl)cc2)cc1 (stereo not given) | 91.1% |
| O=C(O)CCCCCNC(=O)OCc1ccccc1 | 103% |
| CSc1nc(-c2cccc(NC(=O)CCl)c2)c(C#N)c(=O)n1C | -22.1% (active) |
| O=C(Nc1ccc(-n2cc(-c3ccncc3)c(-c3ccc(O)c(Cl)c3)n2)cc1)Nc1cc(C(F)(F)F)cc(C(F)(F)F)c1 | 43.6% |
| NC(CSC(c1ccccc1)(c1ccccc1)c1ccccc1)C(=O)O (stereo not given) | -0.908% (active) |
| Cc1cc(C(=O)c2ccccc2)c(C)c2c1[nH]c1ccc(Cl)cc12 | 1.08% (active) |
| COc1cc(NC(=O)CSc2nc3ccc(Cl)cc3c(=O)n2-c2ccc(F)cc2)cc(OC)c1OC | 106% |

| Structure (SMILES) | growth |
| --- | --- |
| CN(CCC#N)c1ccc(/C=C(\C#N)c2cccc(C(F)(F)F)c2)cc1 | 69.5% |
| Cc1c(C)c(C)c([N+](=O)[O-])c([N+](=O)[O-])c1C | 109% |
| c1ccc2[nH]c(-c3cc(-c4ccc5c(c4)OCO5)n[nH]3)nc2c1 | 13.3% |
| COc1cccc(-c2nn(C)c3sc(C(=O)NCCN4CCN(c5ccccc5F)CC4)cc23)c1 | 8.08% (active) |
| CCCCOc1ccc(NC(=O)Nc2nnc(C)s2)cc1 | 80.7% |
| O=C(N(c1ccccc1)c1ccccc1)n1ccc2nc(Cl)nc(Cl)c21 | 49.5% |
| CC(C)(Sc1cc(C(C)(C)C)c(OC(=O)CCCC(=O)O)c(C(C)(C)C)c1)Sc1cc(C(C)(C)C)c(OC(=O)CCCC(=O)O)c(C(C)(C)C)c1 | -22.6% (active) |
| CN(C)c1ccc(/C=C(\C#N)c2cc3ccccc3[nH]2)cc1 | 22.2% |
| N=C1/C(=C2\NC3C=CC=CC3S2)C(c2ccc(Cl)cc2)C2C(=O)N(c3ccccc3)C(=S)N12 (stereo not given) | 100% |
| COc1ccccc1C(=O)NC(=S)Nc1ccc(-c2nc3ccccc3[nH]2)cc1 | 59.7% |
| COc1cc([C@@H](CCO)C[C@H](C)c2ccc3ccccc3c2)cc(OC)c1OC | 6.14% (active) |
| O=C1Nc2cc(-c3ccc(O)cc3)ccc2/C1=C/c1ccc[nH]1 | -8.12% (active) |
| COc1ccccc1/C=C/C(=O)c1ccccc1 | 51.8% |
| Fc1ccccc1-c1nc(-c2nc3cc(Cl)c(Cl)cc3[nH]2)c2ccccn12 | 81.6% |
| COc1ccc(CCN2C(=O)/C(=C/c3ccc(C4Oc5ccccc5C5CC(c6cccc(OC)c6)=NN54)cc3)SC2=S)cc1 (stereo not given) | 99.5% |
| N#Cc1c(Nc2cccc(Cl)c2)sc(C(=O)c2cc3cc(Cl)ccc3o2)c1N | 92.9% |
| CC(C)(C)OC(=O)CN1CCc2c(sc3ncnc(N/N=C/c4cccc5ccccc45)c23)C1 | -9.67% (active) |
| O=C(/C=C/c1cccc(B(O)O)c1)c1cccc(B(O)O)c1 | -13.8% (active) |
| CCCCCCCCCCCCCCCC(=O)OC[C@@]1(O)C[C@@]23CC[C@@H]4C(C)(C)[C@H](O)CC[C@@]4(C)[C@@H]2CC[C@H]1C3 | 101% |
| COc1cccc(/C=C2\SC(=Nc3ccc(NC(C)=O)cc3)NC2=O)c1OC | 101% |
